This passage reports Potency and outcome results from PubChem BioAssay (NCATS).

Inconclusive results are not listed. Calls of active or inactive are those of the source. Unless noted, the call rests on the fitted dose curve; in most records, active means well fitted curve in the direction sought with a large enough effect; inconclusive means small, poorly fitted or top-dose-only effect, or another doubt; inactive means no such curve, though single readings can be large; an effect the other way counts as inactive or inconclusive.

Experiment [1] is described as follows: qHTS of pediatric cancer cell lines to identify multiple opportunities for drug repurposing: Primary screen for TC32 cells (AID 1347089). Further: nearly all actives have a fitted effect of over 60% in size. Further: potency means the concentration at half of the fitted maximal effect. In a few lines:
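qHTS, TC32, 48 h drug treatment, CellTiter-Glo luminescence as a proxy for metabolically active cells; primary top concentration 46 µM (MIPE 11-pt, NPC 8-pt); confirmatory 11-pt.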
In general terms: qHTS replaces the single test concentration by a dilution series.

The nature of experiment [2]: qHTS of pediatric cancer cell lines to identify multiple opportunities for drug repurposing: Primary screen for DAOY cells (AID 1347090). Further: nearly all actives have a fitted effect of over 55% in size. Further: potency means the concentration at half of the fitted maximal effect. Put shortly:
(§1)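 Cell viability, CellTiter-Glo luminescence; 500-1,000 cells/well, 8- or 11-point titration, 48 h compound exposure at 37 degrees C, 5% CO2. Controls: DMSO neutral, bortezomib 2.3 µM final as positive.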

Experiment [3] is described as follows: qHTS of pediatric cancer cell lines to identify multiple opportunities for drug repurposing: Primary screen for SJ-GBM2 cells (AID 1347091). Further: potency means the concentration at half of the fitted maximal effect. In a few lines: as §1
Experiment [4] can be described thus: qHTS of pediatric cancer cell lines to identify multiple opportunities for drug repurposing: Primary screen for A673 cells (AID 1347092). Further: nearly all actives have a fitted effect of over 45% in size. Further: potency means the concentration at half of the fitted maximal effect. In a few lines: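 Luminescence from CellTiter-Glo, taken after 15 min at room temperature, served as the proxy for metabolically active cells following 48 h treatment. Both potency and efficacy were taken from curves fitted to the titration data.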

Experiment [5] can be described thus: qHTS of pediatric cancer cell lines to identify multiple opportunities for drug repurposing: Primary screen for SK-N-MC cells (AID 1347093). Further: potency means the concentration at half of the fitted maximal effect. Put shortly: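 Metabolically active cells were quantified by ATP-dependent luminescence (CellTiter-Glo, 15 min at room temperature) following 48 h treatment. Cells had been plated at 500-1,000 per well and settled for 5 h beforehand.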

Experiment [6] can be described thus: qHTS of pediatric cancer cell lines to identify multiple opportunities for drug repurposing: Primary screen for BT-37 cells (AID 1347094). Further: potency means the concentration at half of the fitted maximal effect. In a few lines: (§2)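 Readout: CellTiter-Glo luminescence, 48 h treatment. Controls DMSO (neutral) and bortezomib 2.3 µM final (positive). Potency and efficacy taken from primary-screen concentration-response curves.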
The nature of experiment [7]: qHTS of pediatric cancer cell lines to identify multiple opportunities for drug repurposing: Primary screen for NB-EBc1 cells (AID 1347095). Further: potency means the concentration at half of the fitted maximal effect. Put shortly:
as §2

A short description of experiment [8]: qHTS of pediatric cancer cell lines to identify multiple opportunities for drug repurposing: Primary screen for U-2 OS cells (AID 1347096). Further: nearly all actives have a fitted effect of over 50% in size. Put shortly: (§3)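 Cells (500-1,000/well) rested 5 h, then received compounds for 48 h; metabolically active cells were measured by CellTiter-Glo luminescence. Final concentrations spanned up to 46 µM (MIPE, 11-point) or 0.59 nM-46 µM (NPC, 8-point) in primary screens, 11-point in follow-ups.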

Experiment [9] in a line: qHTS of pediatric cancer cell lines to identify multiple opportunities for drug repurposing: Primary screen for Saos-2 cells (AID 1347097). Further: nearly all actives have a fitted effect of over 40% in size. Further: potency means the concentration at half of the fitted maximal effect. Put shortly:
as §2

The nature of experiment [10]: qHTS of pediatric cancer cell lines to identify multiple opportunities for drug repurposing: Primary screen for SK-N-SH cells (AID 1347098). Further: nearly all actives have a fitted effect of over 65% in size. Further: potency means the concentration at half of the fitted maximal effect. In a few lines: as §3
The nature of experiment [11]: qHTS of pediatric cancer cell lines to identify multiple opportunities for drug repurposing: Primary screen for NB1643 cells (AID 1347099). Further: nearly all actives have a fitted effect of over 50% in size. Further: potency means the concentration at half of the fitted maximal effect. Put shortly:
as §2

Experiment [12] is described as follows: qHTS of pediatric cancer cell lines to identify multiple opportunities for drug repurposing: Primary screen for LAN-5 cells (AID 1347100). Further: potency means the concentration at half of the fitted maximal effect. In a few lines: as §3
Experiment [13] in a line: qHTS of pediatric cancer cell lines to identify multiple opportunities for drug repurposing: Primary screen for BT-12 cells (AID 1347101). Further: nearly all actives have a fitted effect of over 25% in size. Further: potency means the concentration at half of the fitted maximal effect. Put shortly: as §3
Experiment [14] can be described thus: qHTS of pediatric cancer cell lines to identify multiple opportunities for drug repurposing: Primary screen for Rh18 cells (AID 1347102). Further: nearly all actives have a fitted effect of over 65% in size. Further: potency means the concentration at half of the fitted maximal effect. In a few lines:
as §3

Experiment [15] can be described thus: qHTS of pediatric cancer cell lines to identify multiple opportunities for drug repurposing: Primary screen for OHS-50 cells (AID 1347103). Further: nearly all actives have a fitted effect of over 40% in size. Further: potency means the concentration at half of the fitted maximal effect. Put shortly: as §3
Experiment [16] is described as follows: NS1 protein of Zika virus - qHTS assay to identify small molecule inhibitors in human HEK 293 cells (AID 1347053). Further: nearly all actives have a fitted effect of over 55% in size. Further: potency means the concentration at half of the fitted maximal effect. Put shortly: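 Following 20 h seeding, HEK 293 cells took compound, then 1 h later ZIKV MR766 (MOI = 0.5). Incubation ran 24 h at 37 C before TR-FRET detection of NS1; a drop in signal indicates inhibition.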
Experiment [17] concerns the target T1, Tyrosine-protein phosphatase non-receptor type substrate 1 (Homo sapiens) + Leukocyte surface antigen CD47 (Homo sapiens) (UniProt P78324+Q08722). The experiment in a line: CD47-SIRPalpha protein protein interaction - LANCE assay qHTS validation (AID 1347057; active means well fitted curve in the direction sought with a large enough effect in the signal ratio, with a control signal flat, not every such curve was filed as active; the % refers to the signal ratio; further: series mostly up to about 38 µM). In a few lines:
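First, His-tagged CD47 and Eu-labelled anti-His antibody met the compound for 30 min; next, site-specifically biotinylated SIRPalpha was added for 30 min; finally streptavidin-APC was added before reading the TR-FRET ratio.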
(In general: Time-resolved FRET reads energy transfer from a long-lived donor to a nearby acceptor.)

The target of experiment [18] is T1, Tyrosine-protein phosphatase non-receptor type substrate 1 (Homo sapiens) + Leukocyte surface antigen CD47 (Homo sapiens). The experiment in a line: CD47-SIRPalpha protein protein interaction - Alpha assay qHTS validation (AID 1347059).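 Further: bead proximity luminescence from CD47 binding SIRPalpha after compound preincubation with SIRPalpha.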 In a few lines:
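Binding is measured by AlphaScreen proximity: Ni-NTA acceptor beads capture His-CD47, streptavidin donor beads capture biotin-SIRPalpha. Each of three additions (SIRPalpha with compound, CD47, beads) incubates 30 min at room temperature protected from light.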

In experiment [19] the target is Parathyroid hormone/parathyroid hormone-related peptide receptor (Homo sapiens) (UniProt Q03431). The experiment in a line: qHTS for PTHR1 Agonists: Optimization Screen against the NCGC LOPAC library (AID 1347079).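 Further: GloSensor cAMP luminescence in HEK-293 GP2 cells expressing human PTHR1 with IBMX.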 In a few lines:
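Agonist readout: GloSensor cAMP luminescence, read after 15 min at room temperature. HEK-293-derived GP2 line carries PTHR1; compounds tested as a titration for 1 hr at 37C in presence of IBMX. M-PTH (1-15) served as control.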

T1 sequence (P78324 whole entry, looked up): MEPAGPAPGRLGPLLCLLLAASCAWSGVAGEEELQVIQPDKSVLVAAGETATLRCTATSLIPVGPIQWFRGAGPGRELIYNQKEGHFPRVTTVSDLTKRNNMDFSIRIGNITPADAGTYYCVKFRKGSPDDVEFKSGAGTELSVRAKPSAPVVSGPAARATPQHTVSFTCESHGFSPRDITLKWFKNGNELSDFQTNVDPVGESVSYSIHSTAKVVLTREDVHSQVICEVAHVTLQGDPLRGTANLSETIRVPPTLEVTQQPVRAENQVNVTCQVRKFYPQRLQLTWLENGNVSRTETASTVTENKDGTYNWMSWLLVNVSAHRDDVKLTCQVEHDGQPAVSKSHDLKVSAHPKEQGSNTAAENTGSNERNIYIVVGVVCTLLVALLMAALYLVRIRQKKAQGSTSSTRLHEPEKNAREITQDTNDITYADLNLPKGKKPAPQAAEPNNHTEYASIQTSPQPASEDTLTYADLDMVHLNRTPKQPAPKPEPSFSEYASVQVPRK
T1 sequence (Q08722 whole entry, looked up): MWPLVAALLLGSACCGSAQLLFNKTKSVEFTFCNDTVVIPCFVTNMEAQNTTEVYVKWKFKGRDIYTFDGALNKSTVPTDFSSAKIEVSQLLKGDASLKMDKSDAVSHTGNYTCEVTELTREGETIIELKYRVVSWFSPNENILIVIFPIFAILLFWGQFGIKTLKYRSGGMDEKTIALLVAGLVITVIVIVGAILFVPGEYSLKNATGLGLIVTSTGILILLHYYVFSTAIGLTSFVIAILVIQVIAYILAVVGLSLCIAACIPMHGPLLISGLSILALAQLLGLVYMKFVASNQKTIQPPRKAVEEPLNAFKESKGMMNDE
Chain of Parathyroid hormone/parathyroid hormone-related peptide receptor (Homo sapiens) (Q03431 whole entry, looked up): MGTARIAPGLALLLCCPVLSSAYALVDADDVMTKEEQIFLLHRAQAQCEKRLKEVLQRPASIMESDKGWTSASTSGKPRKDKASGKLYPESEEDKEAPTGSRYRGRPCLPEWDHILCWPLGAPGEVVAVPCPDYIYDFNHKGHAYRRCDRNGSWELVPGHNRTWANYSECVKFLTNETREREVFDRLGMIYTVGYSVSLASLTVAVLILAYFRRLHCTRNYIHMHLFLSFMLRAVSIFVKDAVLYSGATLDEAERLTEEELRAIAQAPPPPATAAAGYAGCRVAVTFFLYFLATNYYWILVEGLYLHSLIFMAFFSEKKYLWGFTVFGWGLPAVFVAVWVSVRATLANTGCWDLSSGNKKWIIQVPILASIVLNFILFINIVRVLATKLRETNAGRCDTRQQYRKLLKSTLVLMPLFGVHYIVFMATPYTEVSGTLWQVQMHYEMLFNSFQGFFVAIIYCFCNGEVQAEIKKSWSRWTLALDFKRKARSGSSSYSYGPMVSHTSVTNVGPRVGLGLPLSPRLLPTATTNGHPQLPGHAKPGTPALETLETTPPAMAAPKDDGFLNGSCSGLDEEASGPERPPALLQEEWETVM

Take `CCc1cccc2c(CCO)c[nH]c12`: the Potency result in experiment [1], in experiment [2], in [3], in [4], in [5] and in experiment [6] was “inactive” in each case. The Potency result in [7], in experiment [8], in [9], in experiment [10], in experiment [11] and in experiment [12] was “inactive” throughout. The Potency result in experiment [13], in experiment [14] and in experiment [15] was “inactive” in each case.
On to `CCCCCC[C@@H](CCC)C(=O)O`, for which the Potency result in experiment [1], in experiment [2], in experiment [3], in experiment [4], in experiment [5] and in experiment [6] was “inactive” in each case. Further, the Potency result in experiment [7], in experiment [8], in experiment [9], in experiment [10], in experiment [11] and in experiment [12] was “inactive” each time. The Potency result in experiment [13], in experiment [14] and in experiment [15] was “inactive” throughout.
As to `O=C(O)CCCC[P+](c1ccccc1)(c1ccccc1)c1ccccc1`, the Potency entry in experiment [1], in experiment [2], in experiment [3], in experiment [4], in experiment [5] and in experiment [6] was “inactive” in each case. The Potency result in [7], in experiment [8], in experiment [9], in [10], in [11] and in experiment [12] was “inactive” each time. For the same compound, the Potency entry in [13], in experiment [14] and in experiment [15] was “inactive” each time.
For `O=C1NCCN1CCN1CCC(c2cn(-c3ccc(F)cc3)c3ccc(Cl)cc23)CC1`, the Potency in experiment [16] was 7080 nM (active); in experiment [3], 10600 nM (active); in experiment [5], 6680 nM (active); in experiment [7], 21100 nM (active); in [10], 21700 nM (active); in [13], 8710 nM (active).
`Nc1cc(C(F)(F)F)ccc1S`: the Potency result in experiment [16], in experiment [3], in experiment [6] and in experiment [12] was “inactive” each time. For the same compound, in experiment [4], the Potency is 21100 nM (active).
With `CN1CC[C@H](c2c(O)cc(O)c3c(=O)cc(-c4ccccc4Cl)oc23)[C@H](O)C1`, the Potency in experiment [1] was 592 nM (active); in [2] it was 531 nM (active); in [3], 106 nM (active); in [5] it was 266 nM (active); in experiment [6], 347 nM (active); in experiment [7], 133 nM (active). The Potency in experiment [13] and in [15] was 276 nM (active) throughout.
Consider `CC(=O)[C@H]1CC[C@H]2[C@@H]3C=CC4=CC(=O)CC[C@@]4(C)[C@@H]3CC[C@]12C`, for which the Potency result in experiment [1], in experiment [2], in [3], in [4], in experiment [6] and in experiment [7] was “inactive” each time. In addition, the Potency result in experiment [8], in experiment [9], in experiment [10], in experiment [11], in experiment [13] and in [14] was “inactive” each time.
As to `CC[C@@]1(O)C(=O)OCc2c1cc1n(c2=O)Cc2c-1nc1ccccc1c2/C=N/OC(C)(C)C`, the Potency in experiment [1] is 29.7 nM (active); in experiment [2] it was 106 nM (active); in experiment [3], 26.6 nM (active); in experiment [4] it was 33.5 nM (active); in experiment [5], 21.1 nM (active); in experiment [6], 30.9 nM (active). Also, the Potency is 21.1 nM (active) in experiment [7]; 59.6 nM (active) in experiment [9]; 194 nM (active) in experiment [10]; 53.1 nM (active) in experiment [11]; 21.1 nM (active) in experiment [12]; 246 nM (active) in [13]. The Potency in [15] was 34.7 nM (active).
For the compound `Nc1ccc(C(=O)OCC(O)CO)cc1` (stereo not given), the Potency entry in experiment [1], in experiment [2], in experiment [3], in experiment [4], in experiment [6] and in [7] was “inactive” each time. The Potency result in experiment [8], in [9], in [10], in experiment [12], in [13] and in experiment [14] was “inactive” in each case. Moreover, the Potency result in experiment [15] was “inactive”. Further, the Potency in experiment [11] was 1 nM (active).
Consider `O=c1[nH]sc2cc(Cl)ccc12`, for which, in experiment [16], the Potency entry is “inactive”. The Potency in experiment [4] is 1 nM (active); in experiment [5] it was 1 nM (active); in experiment [7], 1 nM (active); in experiment [10], 217 nM (active); in [11], 168 nM (active); in [14], 18800 nM (active).
For the compound `Clc1ccc2c(c1)Nc1ccccc1S2`, the Potency entry in experiment [1], in experiment [2], in [3], in [5], in [6] and in experiment [7] was “inactive” throughout. In addition, the Potency entry in experiment [8], in [10], in experiment [11], in experiment [12] and in experiment [14] was “inactive” throughout.
On to `CC(C)(C)C(=O)OCOC(=O)C1N2C(=O)CC2S(=O)(=O)C1(C)C` (stereo not given), for which the Potency entry in experiment [1], in [2], in [3], in experiment [4], in experiment [5] and in experiment [6] was “inactive” in each case. Further, the Potency result in experiment [7], in [8], in [10], in experiment [11], in experiment [12] and in [13] was “inactive” throughout. Further, the Potency entry in experiment [14] is “inactive”.
With `CC(C)CCCC(C)NCCC(C)C` (stereo not given), the Potency result in [16], in experiment [3], in experiment [5], in experiment [6], in experiment [7] and in [8] was “inactive” in each case. The Potency entry in experiment [10], in experiment [11], in experiment [12], in experiment [13], in experiment [14] and in experiment [15] was “inactive” each time.
As to `Cc1nc(N)nc(N)c1-c1ccc(Cl)c(Cl)c1`, the Potency in experiment [1] was 470 nM (active); in experiment [2], 841 nM (active); in experiment [3] it was 299 nM (active); in [4], 1060 nM (active); in experiment [5], 33.5 nM (active); in [6] it was 550 nM (active). Moreover, the Potency was 422 nM (active) in [7], 872 nM (active) in experiment [13] and 2760 nM (active) in experiment [15]. Besides, the Potency result in experiment [11] and in experiment [14] was “inactive” each time.
For the compound `CC(C)N(CCC(=O)c1ccc2ccccc2c1)Cc1ccccc1`, the result in experiment [17] and in experiment [19] was inactive. Also, the Potency result in [18] is “inactive”.
Turning to `CC(Oc1c(Cl)cccc1Cl)C1=NCCN1` (stereo not given), the Potency entry in experiment [1], in experiment [2], in [3], in experiment [4], in experiment [5] and in experiment [6] was “inactive” each time. The Potency result in experiment [7], in [11], in experiment [12], in experiment [13] and in experiment [14] was “inactive” throughout.
In the case of `O=C1CC[C@H](C(=O)N2CCCCC2)N1`, the Potency entry in [1], in experiment [2], in [3], in experiment [4], in experiment [5] and in experiment [6] was “inactive” in each case. The Potency result in experiment [7], in experiment [8], in [9], in experiment [10], in experiment [11] and in experiment [12] was “inactive” each time. The Potency result in experiment [14] and in [15] was “inactive” each time.
